Results taken from ChEMBL document CHEMBL4513216, “Probing the Open Global Health Chemical Diversity Library for Multistage-Active Starting Points for Next-Generation Antimalarials” (ACS Infect Dis, 2020).
Hit rate of the full screen: of about 69,000 compounds, about 8,600 (12%) showed an effect of 50% or more. Shown is part of a subset that was picked to be rich in strong results.

tested on: Plasmodium berghei; test: Screen against P. berghei liver stage (PbLuc), transformed with Luciferase, at 10uM; assay type: functional, HepG2; settings: tested at 10 uM

| SMILES | INHIBITION |
| --- | --- |
| COCC1CC2(CCN(Cc3cccnc3)CC2)CN1c1ncccn1 (stereo unspecified) | 22.2% |
| COc1ccnc(N2CCN(C(=O)Cc3csc(C)n3)CC2)n1 | -55.4% |
| Cc1nn(C)c2nc(N3CCN(Cc4nccn4C)CC3)sc12 | 37.6% |
| CCc1nc(CN(C)C2CCN(CCc3ccncc3)C2)no1 (stereo unspecified) | -12.2% |
| O=C(c1ccncc1F)N1CCc2ncnc(-c3ccncc3)c2CC1 | -7.39% |
| c1cc2nc(C3CCNCC3)nn2cc1NC1CCC1 | 40.3% |
| O=C(NCc1ccco1)[C@@H]1CC[C@@H]2[C@@H](CCN2CC2CC2)O1 | 12.3% |
| Cc1cccc(-n2cc(CN3CCN(C)[C@@H]4CS(=O)(=O)C[C@@H]43)cn2)c1 | 4.41% |
| CN(Cc1cccs1)C(=O)CN(C)C1CCc2ccccc21 (stereo unspecified) | 47.4% |
| Cc1ccc(C(=O)NCCCNc2ccc(C(F)(F)F)cn2)cc1 | 51.85% |
| Cc1ccc(C(=O)N2CCN(CC(C)O)CC2)cc1S(C)(=O)=O (stereo unspecified) | -19.6% |
| CN1CCCCC12Cc1ccccc1CN(C(=O)c1ccccc1)C2 (stereo unspecified) | 10.1% |
| CS(=O)(=O)N1CCOCC2(CCN(C(=O)c3ccncc3)CC2)C1 | 19.5% |
| CCOc1ncccc1NC(=O)NC1CCN(c2ncccn2)CC1 | -19.9% |
| CC(C)Oc1ncccc1CNC(=O)N1CCC1c1ccccc1 (stereo unspecified) | 52% |
| CCC1=N[C@@]2(CC[C@@H]3CN(CC(C)C)C[C@@H]32)C(=O)N1 | 24.9% |
| Cn1ccnc1CNC(=O)CC1CCCCO1 (stereo unspecified) | 19.25% |
| Cc1ncsc1C(=O)NCc1cccs1 | 35.8% |
| Cc1ccc(C(=O)N2CCN(Cc3ccc(C#N)cc3)CC2)n1C | 54.4% |
| CO[C@@H]1CCC[C@@H](N(C)C(=O)c2cn3cc(C)ccc3n2)[C@H]1O | -11.125% |
| CNC(=O)NC1CC2(CCNCC2)c2ccc(C)cc21 (stereo unspecified) | 63% |
| Cc1cc(NC(=O)c2nc(N3CCCC3)ncc2Cl)nc(C(C)C)n1 | 66.8% |

| SMILES | INHIBITION |
| --- | --- |
| Cc1cc(CNC2(c3ccc(Cl)cc3)CC2)no1 | 16.8% |
| COC(=O)COc1nc(C(C)C)no1 | 7.25% |
| CC(C)CS(=O)(=O)N1CCC2(CN(c3cccc(F)c3)C(=O)CN2C)C1 (stereo unspecified) | 55.5% |
| Cc1ncc(CN2CCN(C(=O)C3CCC3)[C@@H]3CS(=O)(=O)C[C@@H]32)cn1 | 14.8% |
| O=C(Nc1ccc(Cl)cc1C(=O)NCCN1CCOCC1)c1ccco1 | 32.3% |
| CN(Cc1ccncc1)C1CC2(CCN(C(=O)c3ccnnc3)CC2)C1 | -5.63% |
| O=C(c1c[nH]cn1)N1CCC(F)(F)C2(CCN(c3cnccn3)C2)C1 (stereo unspecified) | 52.3% |
| CN(Cc1cc(Br)cn1C)C(=O)Cc1cccc(O)c1 | 50.8% |
| CN(CCSc1nncn1CC(F)(F)F)c1ccccc1 | -31.4% |
| CC(C)n1ccc(C(=O)OCC2CC(=O)N(Cc3ccccc3)C2)n1 (stereo unspecified) | 1.74% |
| CSc1ncc(CNC(C)c2cnn(-c3ccc(F)cc3F)c2C)cn1 (stereo unspecified) | 50.3% |
| CC1(C)Cc2ccccc2-c2nc(NCCO)[nH]c(=O)c21 | -4.74% |
| COC(=O)CN1CCCn2nc(CCC(=O)N3CCCC3)cc2C1 | 32.4% |
| Cc1onc(-c2ccncc2)c1C(=O)NC1CCCOC1 (stereo unspecified) | 10.8% |
| CC1=C(C#N)C(=O)N(C)C(=O)/C1=C\C1=Cc2ccccc2OC1 | 92.5% |
| Cc1nccc(CN2CC[C@@]3(CCCN3Cc3ccccc3)[C@@H](O)C2)n1 | 39.7% |
| Cc1nonc1CN1CC[C@@](O)(C2CCC2)[C@H](C)C1 | 21.9% |
| CCc1oc(C(=O)NC(C)Cc2cnccn2)cc1CN1CCCC1 (stereo unspecified) | 30% |
| CCS(=O)(=O)N1CCC2(CC1)CCn1c(-c3cnn(C)c3)cnc12 | -65.4% |
| CC(C)NC(=O)N1CCc2c(CNc3ncccn3)cncc2C1 | -41.4% |
| CCc1nc2c(c(N3CCOCC3)n1)CCN(C(=O)N1CCCC1)CC2 | -28.4% |
| CC(C)N1CCN(c2ccc3ccc(C(=O)NC4CCCC4)cn23)CC1 | -7.28% |

| SMILES | INHIBITION |
| --- | --- |
| Cc1cc(C(=O)N2CCCC(c3cc(C(F)(F)F)[nH]n3)C2)[nH]n1 (stereo unspecified) | 29.7% |
| CCNC(=O)[C@@H]1C[C@H](N)CN1Cc1ccc(Sc2ccc(C)cc2)o1 | 67.5% |
| CCS(=O)(=O)N1CCc2onc(COc3ccccn3)c2C1 | 3.88% |
| CC(C)c1noc(CN2CCCN(Cc3cccs3)CC2)n1 | 11.6% |
| CN(C)c1cc(CNC(=O)Nc2nccs2)ccn1 | -0.219% |
| O=C(CSC1=NS(=O)(=O)c2cc(Cl)ccc2N1)c1ccccc1 | 11.8% |
| CS(=O)(=O)NCCN1CCCC1c1noc(C2CC2)n1 (stereo unspecified) | 0.914% |
| CS(=O)(=O)N1CC[C@]2(C[C@H](Oc3ccccn3)CO2)C1 | -23.4% |
| Cc1nnc(C(C)N2CCc3[nH]c4ccccc4c3C2)o1 (stereo unspecified) | 32% |
| CC(C)(C)c1nccc(N2CCCCC2CCNS(C)(=O)=O)n1 (stereo unspecified) | -1.79% |
| Cc1ccnc(OC[C@]23COC[C@H]2CN(C(=O)Cc2ccsc2)C3)n1 | -39.9% |
| CC(NC(=O)CCS(=O)(=O)C1CCCC1)c1nc(-c2ccccc2)c[nH]1 (stereo unspecified) | 4.81% |
| CCc1cccc(N2CCC(NC(=O)CCNC(N)=O)CC2)c1 | 5.03% |
| Cc1cnn(CC2CN(Cc3nccn3CC(F)(F)F)CCO2)c1 (stereo unspecified) | 29.7% |
| O=C(NC1CC1)[C@@H]1CCO[C@@H]2CCN(CC3CCC3)C[C@@H]21 | 91% |
| Cc1nc[nH]c1-c1nccn1CCN1CCCC1=O | -4.95% |
| Cc1nn(C)c(Cl)c1C(=O)NCC(c1ccsc1)N(C)C (stereo unspecified) | 36.4% |
| CC(C(=O)N1CCn2cncc2C1)N1CCCC1 (stereo unspecified) | 47.9% |
| CCn1cc(-c2cncn2CCc2ccc3c(c2)OCCO3)cn1 | 16.5% |
| Cc1ccc(CN2CC[C@H]3[C@H]2CCN3S(C)(=O)=O)s1 | 58.7% |
| CCCn1nc(C)c(-c2cncn2CCN(C)C2CCCC2)c1C | -0.232% |
| CN(C)C(=O)Cn1c2c(ccc1=O)CC(NCc1ccoc1)CC2 (stereo unspecified) | 8.31% |
